PubChem BioAssay (NCATS)
Several values for one entry are separate records, joined by “and”; a condition that tells them apart may be missing. Identical values can stand only once. Results filed as inconclusive are left out. Where a call stands in place of a potency, no number is given. Unmarked numbers belong to inactive results. Activity calls are given as the source filed them. Calls follow the shape of the dose curve; as a rule, active = well fitted curve in the direction sought with a large enough effect; inconclusive = small, poorly fitted or top-dose-only effect, or another doubt; inactive = no such curve, though single readings can be large; an effect the other way counts as inactive or inconclusive.

How the values were obtained:
[1] = test system: Zika virus NS2B-NS3 protease; assay: Primary screen GU AMC qHTS for Zika virus inhibitors (AID 1347154); also: nearly all actives have a fitted effect of over 70% in size; also: potency is read from the fitted curve at half-maximal effect
Summary of the method: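 Unlinked Zika NS2B hydrophilic domain–NS3 protease complex at 25 nM in 10 mM Tris-HCl pH 8.0, 0.01% Tween 20, with an AMC peptide substrate. Fluorescence change (340/450 nm) over 15 min at room temperature, normalized to controls, fitted to 4-parameter Hill.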

[2] = qHTS of pediatric cancer cell lines to identify multiple opportunities for drug repurposing: Confirmatory screen for SK-N-SH cells (AID 1347129);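 also: potency is read from the fitted curve at half-maximal effect; cells exposed to compound for 48 h before viability read; nearly all actives have a fitted effect of over 60% in size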
Summary of the method: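 Viability after 48 h compound treatment at 37C, 500-1,000 cells/well, read as ATP luminescence with CellTiter-Glo. Primary screens used 11-point (MIPE, 0.78 nM-46 µM) or 8-point (NPC, 0.59 nM-46 µM) final concentrations; follow-up screens used 11-point dilutions.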

[3] = test system: Zika virus NS2B-NS3 protease (unlinked complex); assay: Primary screen GU Rhodamine qHTS for Zika virus inhibitors: Unlinked NS2B-NS3 protease assay (AID 1347159); also: nearly all actives have a fitted effect of over 60% in size; also: potency is read from the fitted curve at half-maximal effect
Summary of the method: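 Unlinked NS2B/NS3, 25 nM; Rhod110 peptide, 1.5 microM; compounds, up to 114 microM. Reaction run 15 min at RT in 10 mM Tris-HCl pH 8.0, 0.01% Tween 20; kinetic fluorescence change fitted with a 4-parameter Hill model.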

[4] = test system: Zika virus NS2B-NS3 protease (linked construct); assay: Primary screen NINDS Rhodamine qHTS for Zika virus inhibitors (AID 1347160); also: nearly all actives have a fitted effect of over 55% in size; also: potency is read from the fitted curve at half-maximal effect
Summary of the method: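 Single-chain NS2B-NS3 protease, 25 nM, pH 8.0; compounds preincubated 15 min. Activity: Rhodamine110 release from 1.5 microM substrate over 15 min, room temperature, data fitted to 4-parameter Hill.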

[5] = target: Furin (Homo sapiens) (UniProt P09958); assay: Furin counterscreen qHTS for Zika virus inhibitors (AID 1347149); also: nearly all actives have a fitted effect of over 70% in size; also: potency is read from the fitted curve at half-maximal effect;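 as to activity change, negative = inhibition: purified recombinant full-length human furin enzyme at 5 nM; fluorescence gain from furin cutting a BOC-RVRR-AMC peptide substrate over 15 min; top concentration of the series differs between compounds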
Chain of Furin (Homo sapiens) (P09958 whole entry, looked up): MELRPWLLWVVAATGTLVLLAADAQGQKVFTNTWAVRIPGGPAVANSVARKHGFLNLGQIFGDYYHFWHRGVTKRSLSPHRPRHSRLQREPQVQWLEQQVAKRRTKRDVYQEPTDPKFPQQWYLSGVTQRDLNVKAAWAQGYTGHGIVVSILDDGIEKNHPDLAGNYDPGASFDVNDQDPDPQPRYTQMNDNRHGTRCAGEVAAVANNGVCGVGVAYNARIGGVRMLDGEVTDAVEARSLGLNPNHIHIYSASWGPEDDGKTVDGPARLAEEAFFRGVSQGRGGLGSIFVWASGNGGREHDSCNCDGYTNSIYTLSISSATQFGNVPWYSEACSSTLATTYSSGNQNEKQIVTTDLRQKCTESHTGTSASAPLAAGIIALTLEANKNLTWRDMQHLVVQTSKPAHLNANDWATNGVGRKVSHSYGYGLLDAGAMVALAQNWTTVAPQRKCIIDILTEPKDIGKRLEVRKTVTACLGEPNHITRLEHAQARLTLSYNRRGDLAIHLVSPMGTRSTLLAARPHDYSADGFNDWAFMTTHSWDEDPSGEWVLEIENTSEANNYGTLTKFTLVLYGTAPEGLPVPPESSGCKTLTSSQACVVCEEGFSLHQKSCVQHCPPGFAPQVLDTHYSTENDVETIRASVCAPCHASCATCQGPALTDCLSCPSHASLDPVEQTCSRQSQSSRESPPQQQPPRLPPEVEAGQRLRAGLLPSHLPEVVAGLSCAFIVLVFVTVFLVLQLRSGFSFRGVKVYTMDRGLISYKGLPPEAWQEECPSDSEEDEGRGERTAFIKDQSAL
Summary of the method: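 Counterscreen measures cleavage of 2 microM BOC-RVRR-AMC, below its ~15 microM Km, by 5 nM full-length human furin at pH 7.0 after a 15-min compound preincubation. Inhibition derives from the 15-min fluorescence increase at 37C.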

[6] = test system: Zika virus NS2B-NS3 protease (linked construct); assay: Confirmatory screen NINDS AMC qHTS for Zika virus inhibitors (AID 1347152); also: nearly all actives have a fitted effect of over 70% in size; also: potency is read from the fitted curve at half-maximal effect;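 as to activity change, negative = inhibition: AMC fluorescence gain from cleaved Bz-Nle-KRR-AMC substrate over 15 min; top concentration of the series differs between compounds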
Summary of the method: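 Purified NS2B-NS3 protease with NS2B hydrophilic domain linked to NS3 protease domain by flexible linker, 1 nM final in 10 mM Tris-HCl pH 8.0, 0.01% Tween 20. Compounds preincubated 15 min, room temperature; Bz-Nle-KRR-AMC 10 microM (Km 18.3 µM); 15-min fluorescence change, 4-parameter Hill fit.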

[7] = test system: Zika virus NS2B-NS3 protease (linked); assay: 384 well plate NINDS AMC confirmatory qHTS for Zika virus inhibitors (AID 1347163); also: nearly all actives have a fitted effect of over 50% in size; also: potency is read from the fitted curve at half-maximal effect;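 as to activity change, negative = inhibition: linked protease at 5 30 or 60 nM final depending on run; fluorescence of AMC released from Ac-VKTGKR-AMC peptide cleaved by the protease; top concentration of the series differs between compounds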
Summary of the method: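 Fluorescence at 355/460 nm was read after 25 minutes of cleavage of 30 microM Ac-VKTGKR-AMC at room temperature, in the dark. Before substrate addition, compounds (up to 1 mM final) sat ~15 minutes with 5, 30 or 60 nM linked protease. Signals were normalized to no-enzyme and no-inhibitor wells.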

[8] = test system: Zika virus NS2B-NS3 protease (linked construct); assay: 384 well plate NINDS Rhodamine confirmatory qHTS for Zika virus inhibitors (AID 1347164);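 also: fluorescence from protease cleavage of Ac-LKRR-rhodamine 110 substrate; nearly all actives have a fitted effect of over 65% in size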; also: potency is read from the fitted curve at half-maximal effect; as to activity change, negative = inhibition: top concentration of the series differs between compounds
Summary of the method: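 Linked protease at a final 5 nM, 30 nM or 60 nM was preincubated ~15 min with compounds, then given 10 microM Ac-LKRR-Rhodamine 110. Fluorescence (ex 485/em 538 nm) after 25 min in the dark at room temperature.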

[9] = Vero cells viability qHTS for Zika virus inhibitors (AID 1347167)
Summary of the method: (§1)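 qHTS titration; 24-48 h compound exposure, 37 degrees C/5% CO2; DMEM, 4% FBS; CellTiter Glo ATP luminescence.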

[10] = HepG2 cells viability qHTS for Zika virus inhibitors (AID 1347168)
Summary of the method: as §1

[11] = test system: Zika virus NS2B-NS3 protease (unlinked complex); assay: Confirmatory screen GU AMC qHTS for Zika virus inhibitors (AID 1347153); also: nearly all actives have a fitted effect of over 70% in size; also: potency is read from the fitted curve at half-maximal effect
Summary of the method: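 Unlinked enzyme 25 nM, Tris pH 8.0/0.01% Tween 20; cpd 15 min RT, dark; + AMC substrate 10 µM (Km 18.3 µM); 340/450 nm read at t0 and 15 min; % inhibition → 4-param fit.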

[12] = Confirmatory screen GU Rhodamine qHTS for Zika virus inhibitors qHTS (AID 1347157)
Summary of the method: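 Noncovalent NS2B hydrophilic domain/NS3 protease complex (25 nM final) in 10 mM Tris-HCl pH 8.0, 0.01% Tween 20, preincubated 15 min with compounds (up to 114 microM), then 1.5 microM Rhodamine110 substrate. Fluorescence change over 15 min fitted to 4-parameter Hill.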

[13] = ZIKV-mCherry secondary qHTS for Zika virus inhibitors (AID 1347158); also: top concentration of the series differs between compounds
Summary of the method: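 Compounds were tested in Vero monkey kidney cells infected with recombinant mCherry-expressing Zika virus at MOI 1 for 48-72 h at 37 °C. Fixed cells were nuclear-stained and imaged, and infection rate was taken as the fraction of mCherry-positive cells.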

[14] = Tertiary RLuc qRT-PCR qHTS assay for Zika virus inhibitors (AID 1347169); also: top concentration of the series differs between compounds; nearly all actives have a fitted effect of over 55% in size
Summary of the method: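 Vero cells (1,000 per well) plated overnight at 37 degrees C, treated with compound in DMSO, then infected with recombinant ZIKV-RLuc (Cambodian) at MOI 1-2 for 48-72 hrs. Live-cell Renilla luciferase substrate added; luminescence read after 1-1.5 hrs.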

[15] = qHTS to identify inhibitors of the type 1 interferon - major histocompatibility complex class I in skeletal muscle: primary screen against the NCATS Pharmaceutical Collection (AID 1347407);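 also: luminescence of HiBiT knocked into endogenous HLA-B as interferon-induced MHC class I level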
Summary of the method: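 Immortalized human myoblasts (C25cl48) with HiBiT knocked into endogenous HLA-B*08:01 were stimulated with 4 ng/ml IFN-beta and treated with compounds (8-point, 1:5, top 46 uM final) for 24 h at 37 C; HiBiT lytic luminescence read.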

[16] = target: N-terminal Xaa-Pro-Lys N-methyltransferase 1 (Homo sapiens) (UniProt Q9BV86); assay: qHTS Assay for Inhibitors of N-terminal methyltransferase 1 (NTMT1): LOPAC validation of the NTMT1 SAHH-coupled ThioGlo3 Assay (AID 1347143); details: recombinant NTMT1, SAHH-coupled ThioGlo3 fluorescence
Chain of N-terminal Xaa-Pro-Lys N-methyltransferase 1 (Homo sapiens) (Q9BV86 whole entry, looked up): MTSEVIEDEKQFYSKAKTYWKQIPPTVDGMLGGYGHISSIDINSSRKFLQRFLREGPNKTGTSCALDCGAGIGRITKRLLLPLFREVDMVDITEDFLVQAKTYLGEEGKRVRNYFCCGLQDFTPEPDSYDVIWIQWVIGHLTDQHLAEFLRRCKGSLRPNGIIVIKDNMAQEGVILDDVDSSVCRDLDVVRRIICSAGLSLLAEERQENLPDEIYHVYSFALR
Summary of the method: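 Steps: dispense 125nM NTMT1; pin-transfer test compounds at several concentrations, with 1uM RCC1-6 peptide as control; incubate 1 min; start with reagent holding 100uM SAM, 10uM SAHH, 15uM ThioGlo3; read at 0 and 30 min.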

[17] = test system: Zika virus NS2B-NS3 protease (unlinked); assay: Optimization of GU AMC qHTS for Zika virus inhibitors: Unlinked NS2B-NS3 protease assay (AID 1347151); details: recombinant ZIKV NS2B-NS3 protease, fluorogenic AMC substrate; also: potency is read from the fitted curve at half-maximal effect; nearly all actives have a fitted effect of over 80% in size
Summary of the method: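 Noncovalent complex of NS2B hydrophilic domain and NS3 protease domain, 25 nM final, in 10 mM Tris-HCl pH 8.0, 0.01% Tween 20. AMC fluorescence change over 15 min at room temperature was fitted to a 4-parameter Hill equation.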

[18] = qHTS to identify inhibitors of the type 1 interferon - major histocompatibility complex class I in skeletal muscle: primary screen against the NCATS LOPAC collection (AID 1347405);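 also: lytic HiBiT luminescence reporting HLA-B protein level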
Summary of the method: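 First, engineered myoblasts carrying HLA-B-HiBiT were seeded in medium lacking dexamethasone with 4 ng/ml IFN-beta. After 1 hr, compounds were pinned in (top 46 uM final, 7 points). After 24 hrs at 37 C, luminescence was measured following 10 min lysis.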

## O=c1[nH]c(=O)n(C2CCCO2)cc1F (stereo not given)
[1]
  Potency: inactive

## CC(C)c1cc(C(=O)N2Cc3ccc(CN4CCN(C)CC4)cc3C2)c(O)cc1O
[2]
  Potency: 0.469 µM (active)
[1]
  Potency: inactive
[3]
  Potency: inactive
[4]
  Potency: inactive

## CC[C@H](CO)Nc1nc(NCc2ccccc2)c2ncn(C(C)C)c2n1
[1]
  Potency: inactive

## COC(=O)Nc1ccc(-c2nc(N3CCOCC3)c3cnn(C4CCN(Cc5cccnc5)CC4)c3n2)cc1
[2]
  Potency: 14.8 µM (active)
[1]
  Potency: inactive
[3]
  Potency: inactive
[4]
  Potency: inactive

## Nc1nc(-c2nn(Cc3ccccc3F)c3ncccc23)nc(N)c1N1CCOCC1
[1]
  Potency: inactive

## Cn1c2cc(S(C)=O)sc2c2cnn(Cc3cccc(N)c3)c(=O)c21 (stereo not given)
[1]
  Potency: inactive

## CCOC(=O)C1=C(C)NC2=C(C(=O)CC(C)(C)C2)C1c1ccc(-c2ccccc2)cc1 (stereo not given)
[5]
  Potency: 19.2 µM (active)
[6]
  Potency: 17.1 µM (active)
[1]
  Potency: 17.1 µM (active)
[3]
  Potency: inactive
[4]
  Potency: inactive
[7]
  Potency: inactive
[8]
  Potency: inactive
[9]
  Potency: inactive
[10]
  Potency: inactive

## C=CC(=O)Nc1cc2c(Nc3ccc(F)c(Cl)c3)ncnc2cc1OCCCN1CCOCC1
[1]
  Potency: inactive

## N#Cc1c(O)c2c(-c3ccc(-c4ccccc4O)cc3)csc2[nH]c1=O
[5]
  Potency: inactive
[6]
  Potency: 4.82 µM (active) and 8.79 µM (active)
[11]
  Potency: 9.61 µM (active)
[1]
  Potency: 8.57 µM (active)
[12]
  Potency: 2.21 µM (active)
[13]
  Potency: inactive
[3]
  Potency: 2 µM (active)
[4]
  Potency: 2.51 µM (active)
[7]
  Potency: 8.91 µM (active)
[8]
  Potency: inactive
[9]
  Potency: inactive
[10]
  Potency: inactive
[14]
  Potency: inactive

## Nc1ccc(S(=O)(=O)Nc2ncccn2)cc1
[1]
  Potency: inactive

## Cn1cncc1[C@@](N)(c1ccc(Cl)cc1)c1ccc2c(c1)c(-c1cccc(Cl)c1)cc(=O)n2C
[1]
  Potency: inactive

## CNC(=O)c1ccc(-c2cnc3ncc(Cc4ccc5ncccc5c4)n3n2)cc1F
[1]
  Potency: inactive

## COc1cc(C(=O)NS(=O)(=O)c2ccccc2C)ccc1Cc1cn(C)c2ccc(NC(=O)OC3CCCC3)cc12
[6]
  Potency: 9.61 µM (active)
[11]
  Potency: 17.1 µM (active)
[1]
  Potency: 12.6 µM (active)
[7]
  Potency: 141 µM (active)
[8]
  Potency: 28.2 µM (active)
[9]
  Potency: inactive
[10]
  Potency: inactive
[15]
  outcome: inactive

## CC(C)c1ccccc1Cc1cc(C(=O)Nc2ccc(S(=O)(=O)c3ccccc3C(C)(C)C)cc2)c(O)c(O)c1O
[5]
  Potency: inactive
[6]
  Potency: inactive
[11]
  Potency: inactive
[1]
  Potency: 17.1 µM (active)
[7]
  Potency: 2.24 µM (active)
[8]
  Potency: 1.58 µM (active)
[9]
  Potency: inactive
[10]
  Potency: inactive
[14]
  Potency: inactive

## CCN(CC)CCCCNc1ncc2cc(-c3cc(OC)cc(OC)c3)c(NC(=O)NC(C)(C)C)nc2n1
[5]
  Potency: 24.1 µM (active)
[11]
  Potency: inactive
[1]
  Potency: 21.5 µM (active)

## COc1cc(C(C)C)c2c(c1)S(=O)(=O)N(COc1cc(=O)n3cccc(OCCN4CCCCC4)c3n1)C2=O
[1]
  Potency: inactive

## CCC[C@H](NC(=O)C(C#N)=Cc1cccc(Br)n1)c1ccccc1
[1]
  Potency: inactive

## Nc1ccc(C(=O)c2cc3c(ccc4ccccc43)[nH]2)cc1
[1]
  Potency: inactive

## C[C@]12CC[C@H](O)CC1=CCC1C2CC[C@]2(C)C(n3cnc4ccccc43)=CCC12 (stereo not given in full)
[1]
  Potency: inactive

## O=c1c2ccccc2nc2n1CCc1c-2[nH]c2ccccc12
[16]
  Potency: 56.2 µM (active)
[5]
  Potency: 42.9 µM (active)
[17]
  Potency: 26.7 µM (active)
[6]
  Potency: 24.1 µM (active)
[1]
  Potency: 30.4 µM (active)
[3]
  Potency: inactive
[4]
  Potency: inactive
[7]
  Potency: inactive
[8]
  Potency: 56.2 µM (active)
[9]
  Potency: inactive
[18]
  outcome: inactive

## COc1ccc(CC2c3cc(OC)c(OC)cc3CC[N+]2(C)CCC(=O)OCCCCCOC(=O)CC[N+]2(C)CCc3cc(OC)c(OC)cc3C2Cc2ccc(OC)c(OC)c2)cc1OC (stereo not given)
[1]
  activity change, negative = inhibition: 4.96% [at 6.83 µM]

## Nc1cc(C(F)(F)F)c(-c2cc(N3CCOCC3)nc(N3CCOCC3)n2)cn1
[2]
  Potency: 4.69 µM (active)
[1]
  Potency: inactive
[3]
  Potency: inactive
[4]
  Potency: inactive

## O=C(O)[C@H](Cc1c[nH]c2ccccc12)N1C(=O)c2ccccc2C1=O
[1]
  Potency: inactive

## O=C(NCCS(=O)(=O)c1ccc(C(F)(F)F)cn1)c1ccc(Cl)cc1
[1]
  Potency: inactive

## Cc1cc(CN2CCN(c3c(Br)cnc4nc(-c5ccc(N6CCN(C)CC6)cc5)[nH]c34)CC2)no1
[5]
  Potency: 24.1 µM (active)
[6]
  Potency: 34.1 µM (active)
[1]
  Potency: 24.1 µM (active)
[13]
  Potency: inactive
[3]
  Potency: inactive
[4]
  Potency: inactive
[7]
  Potency: inactive

## COC(=O)C1=C(C)NC(C)=C(C(=O)OCCN2CCN(C(c3ccccc3)c3ccccc3)CC2)C1c1cccc([N+](=O)[O-])c1 (stereo not given)
[1]
  Potency: inactive

## CCCCOc1c(C(=O)c2c(F)cc(C)cc2F)cnc2n[nH]cc12
[1]
  Potency: inactive
[3]
  Potency: inactive
[4]
  Potency: inactive

## Cc1cc(Nc2cc(N3CCN(C)CC3)nc(C=Cc3ccccc3)n2)n[nH]1
[1]
  Potency: inactive

## CCc1cc2c(cc1N1CCC(N3CCOCC3)CC1)C(C)(C)c1[nH]c3cc(C#N)ccc3c1C2=O
[1]
  Potency: inactive
[3]
  Potency: inactive
[4]
  Potency: inactive
